Inconclusive results are not listed. The source made the active and inactive calls. Unless noted, no cut-off is given here; in the data, nearly all actives have AC50 up to about 26 µM.
Key:
[1] = viability loss in pontine glioma line – cell-based, SU-DIPG-XVII, MIPE5.0, CellTiter-Glo, qHTS, dose response (AID 1347060); conditions: CellTiter-Glo ATP luminescence;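 for AC50: cells exposed to compound for 48 hours before viability readout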
[2] = viability loss in pontine glioma line – cell-based, SU-DIPG-XIII, MIPE5.0, CellTiter-Glo, qHTS, dose response (AID 1347064; cut-off not given, nearly all actives have AC50 up to about 23 µM;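 for AC50: cells exposed to compound for 48 hours before the viability read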); conditions: CellTiter-Glo ATP luminescence
[3] = viability loss in pontine glioma line – cell-based, SU-DIPG-XXV, MIPE5.0, CellTiter-Glo, qHTS, dose response (AID 1347065); conditions: CellTiter-Glo ATP luminescence;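 note: cells exposed to compound for 48 hours before ATP readout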
[4] = JHH-DIPG-1 glioma cell viability, MIPE5.0 library, CellTiter-Glo luminescence, qHTS (AID 1347067); conditions: JHH-DIPG-1 glioma viability, CellTiter-Glo ATP luminescence;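 note: cells exposed to compound for 48 hours before readout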
[5] = growth inhibition of DIPG cells – cell-based, MIPE5.0 library, qHTS (AID 1347068; cut-off not given, nearly all actives have IC50 up to about 30 µM;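 for IC50: cells exposed to compound for 48 hours before viability readout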); conditions: SU-DIPG-XXV viability
[6] = viability loss with induced miR-34 in A549 – imaging, A549 dox-inducible miR-34, nuclei and caspase counts, primary screen (AID 1347080;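 active = compounds whose cell count with miR-34 switched on is under 0.7 times the count with it off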); conditions: A549 miR-34 inducible, Hoechst nuclei count, 48 h
[7] = MELAS cybrid and Rieske KO viability enhancers – cell-based, MELAS cybrids, Rieske KO mouse fibroblasts, CellTiter-Glo, primary screen (AID 1508586;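 active = mean z-score across replicates of 1.96 or higher in either the MELAS or the Rieske mutant cell line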;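 note: z relative to plate mean and SD of compound and empty wells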); conditions: low glucose
[8] = stronger effect = lower value, cell number ratio, induced over uninduced
[9] = measured here: relative caspase fold change +Dox/-Dox
[10] = measured here: total cells with miR-34 induction, stronger effect = lower value
[11] = measured here: total cells without miR-34 induction
[12] = MELAS cybrid survival, CellTiter-Glo 48 h, stronger effect = higher value
[13] = Rieske KO mouse fibroblast survival, CellTiter-Glo 72 h

With `C[C@@H]1CCN(C(=O)N2CCCC2)C[C@@H]1N(C)c1ncnc2[nH]ccc12` the outcome [1] was “inactive”, the outcome [2] was “inactive” and the outcome [3] was “inactive”. The outcome [4] was “inactive” and the outcome [5] was “inactive”.
With `Cn1cc(-c2ccc(S(=O)(=O)n3ccc(/C=C/C(=O)Nc4ccccc4N)c3)cc2)cn1` the AC50 [1] was 1480 nM (active), the AC50 [2] was 3320 nM (active) and the AC50 [3] was 1320 nM (active). For the same compound, the AC50 [4] was 1860 nM (active) and the IC50 [5] was 5900 nM (active).
In the case of `Cc1ncsc1-c1ccc([C@H](C)NC(=O)[C@@H]2C[C@@H](O)CN2C(=O)[C@@H](NC(=O)COCCCOCCNC(=O)C[C@@H]2N=C(c3ccc(Cl)cc3)c3c(sc(C)c3C)-n3c(C)nnc32)C(C)(C)C)cc1`, the AC50 [1] is reported as 132 nM (active), the AC50 [2] is reported as 209 nM (active) and the AC50 [3] is reported as 74.2 nM (active). The AC50 [4] was 52.5 nM (active) and the IC50 [5] was 332 nM (active).
In the case of `CCC(C)CNCC(=O)N1CCc2sccc2C1c1cccc(C)n1` (centres undefined), the outcome [1] is reported as “inactive”, the outcome [2] is reported as “inactive” and the outcome [3] is reported as “inactive”. For the same compound, the outcome [4] was “inactive” and the outcome [5] was “inactive”.
With `CC(=O)Nc1cc(Oc2ccc3c(nc(Nc4ccc(F)cc4F)n3C)c2C)ccn1` the AC50 [1] was 372 nM (active), the AC50 [2] was 4170 nM (active) and the AC50 [3] was 118 nM (active). The AC50 [4] was 525 nM (active) and the IC50 [5] was 1050 nM (active).
For `O=C(NC[C@H](O)CN1CCc2ccccc2C1)c1cc(NC2COC2)ncn1`, the AC50 [1] was 23500 nM (active), the outcome [2] was “inactive” and the outcome [3] was “inactive”. The outcome [4] was “inactive” and the outcome [5] was “inactive”.
With `CCn1c(=O)c(-c2ccc(-c3cncs3)cc2Cl)cc2cnc(Nc3ccc(N4CCN(C)CC4)cc3)nc21` the AC50 [1] was 3320 nM (active), the AC50 [2] was 8330 nM (active) and the AC50 [3] was 2950 nM (active). The AC50 [4] was 5250 nM (active) and the IC50 [5] was 10500 nM (active).
For `NC(=O)c1ccccc1Nc1ccnc(Nc2cccc(O)c2)n1`, the AC50 [1] was 2630 nM (active), the AC50 [2] was 5250 nM (active) and the AC50 [3] was 1320 nM (active). For the same compound, the AC50 [4] was 18600 nM (active) and the IC50 [5] was 4680 nM (active).
For `Cn1ncc(Cl)c1-c1cc(C(=O)NC(CN)Cc2ccc(F)c(F)c2)oc1Cl` (centres undefined), the AC50 [1] was 14800 nM (active), the AC50 [2] was 5900 nM (active) and the AC50 [3] was 661 nM (active). For the same compound, the AC50 [4] was 18600 nM (active) and the IC50 [5] was 16600 nM (active).
With `Cc1ccc(-c2ccc3ncc4c(c3n2)n(C2CCN(C(=O)[C@H](C)O)CC2)c(=O)n4C)cn1` the AC50 [1] was 468 nM (active), the AC50 [2] was 186 nM (active) and the AC50 [3] was 186 nM (active). The AC50 [4] was 372 nM (active) and the IC50 [5] was 417 nM (active).
For `CC(=O)c1cnc2ccc(-c3cc(Cl)c(O)c(Cl)c3)nc2c1NC1CCC(CN(C)C)CC1` (centres undefined), the AC50 [1] was 191 nM (active), the AC50 [2] was 171 nM (active) and the AC50 [3] was 121 nM (active). For the same compound, the AC50 [4] was 303 nM (active) and the IC50 [5] was 191 nM (active).
With `CN[C@@H](C)C(=O)N[C@H](C(=O)N1CCC[C@H]1C(=O)Nc1sc(-c2ncco2)nc1-c1ccccc1)C1CCCCC1` the outcome [1] was “inactive”, the outcome [2] was “inactive” and the outcome [3] was “inactive”. The outcome [4] was “inactive” and the outcome [5] was “inactive”.
With `CO[C@@H](C)Cn1c(=O)n(C)c2cnc3ccc(-c4cncc(C(C)(C)O)c4)cc3c21` the AC50 [1] was 934 nM (active), the AC50 [2] was 1860 nM (active) and the AC50 [3] was 590 nM (active). The AC50 [4] was 1050 nM (active) and the IC50 [5] was 1480 nM (active).
In the case of `C=CC(=O)N1CCC(Oc2cc3c(Nc4ccc(Cl)c(Cl)c4F)ncnc3cc2OC)CC1`, the AC50 [1] is reported as 6610 nM (active), the AC50 [2] is reported as 5250 nM (active) and the AC50 [3] is reported as 3320 nM (active). The AC50 [4] was 5250 nM (active) and the IC50 [5] was 16600 nM (active).
For `CS(=O)(=O)N1CCC(NC(=O)c2[nH]ncc2NC(=O)c2c(Cl)cccc2Cl)CC1`, the AC50 [1] was 3320 nM (active), the AC50 [2] was 4170 nM (active) and the AC50 [3] was 4170 nM (active). The AC50 [4] was 4170 nM (active) and the IC50 [5] was 4680 nM (active).
For `CC(C)(O)C1CCC(Nc2ccc3ncc(-c4cccc(C(F)(F)F)c4)n3n2)CC1` (centres undefined), the AC50 [1] was 7420 nM (active), the AC50 [2] was 18600 nM (active) and the AC50 [3] was 13200 nM (active). The AC50 [4] was 10500 nM (active) and the IC50 [5] was 8330 nM (active).
With `C=C1C[C@H]2C=Nc3cc(OCCCOc4cc5c(cc4OC)C(=O)N4CC(=C)C[C@H]4C=N5)c(OC)cc3C(=O)N2C1` the AC50 [1] was 1.86 nM (active), the AC50 [2] was 20.9 nM (active) and the AC50 [3] was 16.6 nM (active). The AC50 [4] was 3.72 nM (active) and the IC50 [5] was 74.2 nM (active).
With `COc1ccc(S(=O)(=O)N2CCc3cccc(-c4ccncc4)c32)cc1` the AC50 [1] was 468 nM (active), the AC50 [2] was 295 nM (active) and the AC50 [3] was 332 nM (active). For the same compound, the AC50 [4] was 332 nM (active) and the IC50 [5] was 833 nM (active).
With `Cc1cc(Oc2ccc3nc(COc4ccc(CC5SC(=O)NC5=O)cc4)n(C)c3c2)cc(C)c1N` (centres undefined) the outcome [1] was “inactive”, the outcome [2] was “inactive” and the outcome [3] was “inactive”. For the same compound, the outcome [4] was “inactive” and the outcome [5] was “inactive”.
For `Cc1ccc(S(=O)(=O)Nc2cc(-c3ccc(C#N)s3)ccc2C)cc1`, the AC50 [1] was 46.8 nM (active), the AC50 [2] was 52.5 nM (active) and the AC50 [3] was 33.2 nM (active). For the same compound, the AC50 [4] was 59 nM (active) and the IC50 [5] was 66.1 nM (active).
With `COc1cc2c(NC3CCN(CC4CCCCC4)CC3)nc(N3CCCN(C(C)C)CC3)nc2cc1OCCCN1CCCCC1` the AC50 [1] was 14800 nM (active), the AC50 [2] was 18600 nM (active) and the AC50 [3] was 13200 nM (active). For the same compound, the AC50 [4] was 20900 nM (active) and the IC50 [5] was 5250 nM (active).
With `CN(C)c1ccc(-c2nc3ncc(Cl)c(N4CCN(CC(=O)Nc5nccs5)CC4)c3[nH]2)cc1` the AC50 [1] was 2290 nM (active), the AC50 [2] was 7230 nM (active) and the AC50 [3] was 3230 nM (active). The AC50 [4] was 2290 nM (active), the outcome [5] was “inactive” and the fold change [6, 8] was 1.06 (inactive). The fold change [6, 9] was 0.825, the cell count [6, 10] was 2120 and the cell count [6, 11] was 2000. For the same compound, the z-score [7, 12] was 2.54 (active) and the z-score [7, 13] was -0.697.
In the case of `Cc1cc(C)cc(NC(=O)Cc2ccc(OC(C)(C)C(=O)O)cc2)c1`, the outcome [1] is reported as “inactive”, the outcome [2] is reported as “inactive” and the outcome [3] is reported as “inactive”. The outcome [4] was “inactive”, the outcome [5] was “inactive” and the fold change [6, 8] was 0.94 (inactive). For the same compound, the fold change [6, 9] was 0.66, the cell count [6, 10] was 8990 and the cell count [6, 11] was 9560. The z-score [7, 12] was -0.243 (inactive) and the z-score [7, 13] was -0.194.
With `CC(C)C(=O)OCC(=O)[C@@]12O[C@H](C3CCCCC3)O[C@@H]1C[C@H]1[C@@H]3CCC4=CC(=O)C=C[C@]4(C)[C@H]3[C@@H](O)C[C@@]12C` the AC50 [1] was 13200 nM (active), the AC50 [2] was 13200 nM (active) and the AC50 [3] was 8330 nM (active). For the same compound, the AC50 [4] was 2950 nM (active), the IC50 [5] was 14800 nM (active) and the z-score [7, 12] was -0.376 (inactive). It also gave a z-score [7, 13] of 1.73.

Source: PubChem BioAssay
